# Assay results from PubChem BioAssay AID686978 (National Center for Advancing Translational Sciences (NCATS), 2013).
# Screen size: about 420,000 compounds; about 64,000 (15%) were called active. Roughly 27% stayed inconclusive and do not appear here. Not all results are given here. A number with no mark means an inactive call. Calls follow the shape of the dose curve; as a rule, active = well fitted inhibition curve with a large enough effect; inconclusive = small, poorly fitted or top-dose-only effect; inactive = flat fitted curve, though single readings scatter.
# Assay: qHTS for Inhibitors of human tyrosyl-DNA phosphodiesterase 1 (TDP1): qHTS in cells in absence of CPT; also: nearly all actives have a fitted effect of over 55% in size
# Conditions: DT40 Tdp1-/- hTDP1 cells, no CPT, ATP luminescence, 48 h; activity change, negative = growth inhibition: at 46.2 µM (top of the series)
# Procedure, shortened: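 Compound effects on proliferation are scored in DT40 Tdp1-/-;hTDP1 cells in the absence of CPT. ATP levels (CellTiter-Glo luminescence) are recorded after a ≥48 hr, 37 °C incubation.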
# % is scaled to controls: 0 for no effect and ±100 for the full control effect; potency is read from the fitted curve at half-maximal effect.
SMILES,"activity change, negative = growth inhibition",Potency
Cc1ccccc1N1CC(C(=O)Nc2ccc3c(c2)OCO3)CC1=O (stereo not drawn),-8.42%,–
CC1(C)CC(CCC(=O)Nc2ccccc2Cl)C(=O)O1 (stereo not drawn),-15.7%,–
CCC(=O)Nc1c(C)n[nH]c1C,-10%,–
Cc1ccc(NC(=O)Nc2nnc(-c3ccncc3)s2)cc1,–,11.6 µM (active)
CCOC(=O)CC(NC(=O)C1c2ccccc2Oc2ccccc21)c1ccc(C)cc1 (stereo not drawn),-27.3%,–
O=C(NCCCN1CCOCC1)C1CCCN(S(=O)(=O)N2CCCCC2)C1 (stereo not drawn),32.6%,–
O=C(NCc1cn2ccsc2n1)Nc1cccc(Cl)c1,-13.9%,–
COc1ccc(-n2nc3c(c2NC(=O)Cc2cccc(C)c2)CS(=O)C3)cc1 (stereo not drawn),-2.75%,–
COc1ccc(CN2CCCC(C(=O)N3CCCCC3)C2)cc1 (stereo not drawn),-15.9%,–
Cc1cccc(OCCC(=O)Nc2cc(S(=O)(=O)N3CCCCC3)ccc2N2CCOCC2)c1,–,20.6 µM (active)
Cc1cccc(NC(=O)COc2ccccc2C)n1,-22.7%,–
Cc1ccnc(N2CCCC(C(=O)Nc3cc(F)ccc3C)C2)n1 (stereo not drawn),-13%,–
COc1ccccc1N=C(C)C1=C(O)COC1=O,11.5%,–
O=C(NCCc1ccc(C(F)(F)F)cc1)c1ccc2c(c1)OCO2,7.51%,–
CC(C)(C)C(=O)N(Cc1ccccc1)c1ccccn1,0.288%,–
Oc1c(C(c2cccs2)N2CCN(c3ccc(F)cc3)CC2)sc2ncnn12 (stereo not drawn),-10.6%,–
Nc1nc(N)c(N=O)c(N)n1,–,inactive
CC1(C)NC(=O)N(CCOc2cccc(Oc3ccccc3)c2)C1=O,-8.49%,–
Cc1nnc(C)c2c(C)n(N)c(C)c12,-3.03%,–
Cc1nc(N2CCN(c3ccccn3)CC2)c2c(C)c(C(=O)Nc3ccc(F)cc3)sc2n1,–,20.6 µM (active)
CC1CCCCC1NC(=O)COC(=O)Cc1ccc(Cl)cc1 (stereo not drawn),13.6%,–
O=C(Nc1nc2ccc(S(=O)(=O)N3CCCC3)cc2s1)C1CCCO1 (stereo not drawn),-18.9%,–
COc1ccccc1S(=O)(=O)c1c(C)cc(C)[nH]c1=O,3.84%,–
CCOC(=O)N1CCN(CC(=O)c2c(C)[nH]c3ccccc23)CC1,–,18.4 µM (active)
CCNCCCNCCCNCCCNCC,–,3.76 µM (active)
Cc1ccc(S(=O)(=O)NC(=O)c2cccc(C)c2)cc1,0.889%,–

SMILES,"activity change, negative = growth inhibition",Potency
Cc1ccc2nc(-c3ccncc3)cc(C(=O)Nc3ccc4c(c3)OCCO4)c2c1,–,10.3 µM (active)
Cc1cc(NC(=O)CN2CCC(O)(c3cccc(F)c3)CC2)no1,3.03%,–
COc1cccc(CNC(=O)CN2C(=O)CCc3cc(S(=O)(=O)N4CCOCC4)ccc32)c1,-0.508%,–
COc1cc(C=NNC(=O)c2cccnc2)ccc1OC(=O)c1ccccc1F,9.33%,–
CCOC(=O)c1cc2c(ccn2C)n1CC(=O)N1CCC(C)CC1,-8.97%,–
Cc1cccc(NC(=O)c2ccc(OCC(=O)NCc3ccccc3)cc2)c1C,-22.1%,–
O=c1[nH]c(CSc2ncc(-c3ccc(F)cc3)n2Cc2ccco2)nc2ccccc12,–,20.6 µM (active)
O=C(CCc1ccccc1)NCCc1cccs1,14.1%,–
COc1ccccc1P(=O)(c1ccccc1)c1ccccc1NC(C)=O (stereo not drawn),-11.8%,–
COCCCNC(=O)/C(C#N)=C/c1c(N2CCCCCC2)nc2ccccn2c1=O,-24.2%,–
O=C(COC(=O)c1cnccn1)Nc1cccc2ccccc12,-7.74%,–
CC1(C)CC(=O)C=C(N2CCCC2)C1,-1.76%,–
O=C(NCCC1=CCCCC1)c1ccc(Cl)c([N+](=O)[O-])c1,–,16.4 µM (active)
C=CCOc1ccccc1/C=N/NC(=O)Cc1ccccc1,-6.16%,–
COc1ccccc1N1CCN(C(=O)Cn2nnc(-c3cccs3)n2)CC1,-19.7%,–
O=C(Cn1nnc(-c2ccccc2)n1)NCc1ccccc1,2.1%,–
CN(CCC#N)c1ncnc2scc(-c3ccccc3)c12,–,14.6 µM (active)
Cc1[nH]c2ccccc2c1C(=O)CN1CC(C)CC(C)C1 (stereo not drawn),–,8.2 µM (active)
O=C(CCC(=O)N1CCN(S(=O)(=O)c2ccccc2)CC1)NC1CCCc2ccccc21 (stereo not drawn),-23.6%,–
Cc1cccc(C(=O)Nc2nnc(Cc3c[nH]c4ccccc34)s2)c1,-23.7%,–
O=C1C=C(c2ccccc2)CCC1,-7.87%,–
COCC1CCN(C(=O)CCc2nnc(C3(c4ccc(Cl)cc4)CCC3)o2)C1 (stereo not drawn),-15.1%,–
CCOc1ccc(NC(=O)C(CC(C)C)N2Cc3ccccc3C2=O)cc1 (stereo not drawn),-20.1%,–
O=C(NCC1CCCO1)c1cc2c(s1)CCCC2 (stereo not drawn),6.28%,–
Cc1ccc(S(=O)(=O)N2CCC(C(=O)N[C@@H](C)C(=O)NCc3ccco3)CC2)cc1,-26.1%,–
COc1ccc(C(CNC(=O)CSc2ccccc2)N2CCOCC2)cc1 (stereo not drawn),-26.7%,–

SMILES,"activity change, negative = growth inhibition",Potency
CCc1cc(CNC(=O)CC2C(=O)NCCN2CC2CCCCC2)on1 (stereo not drawn),13.8%,–
N#Cc1nc(COc2ccc(-c3ccccc3)cc2)oc1NCc1cccnc1,–,25.9 µM (active)
C/C=C/NNC(=O)Cc1ccc(OC)cc1,–,5.62 µM (active)
COc1ccc(CCNC(=O)Cn2c(=O)n(-c3ccccc3)c(=O)c3c(C)c(C)sc32)cc1OC,-19.5%,–
Cc1ccc2nc(-c3ccccc3)cc(C(=O)O)c2c1,3.48%,–
CCOc1cc(/C=N/n2cnnc2)c(Br)cc1O,-16.7%,–
O=C(Nc1ccccn1)C1CCN(S(=O)(=O)c2ccccc2)CC1,-16.5%,–
CC1(C)Cc2cccc(OCC(N)=O)c2O1,8.49%,–
CC[C@]1(O)CC2CN(CCc3c([nH]c4ccccc34)[C@@](C(=O)OC)(c3cc4c(cc3OC)N(C=O)[C@H]3[C@@](O)(C(=O)OC)[C@H](OC(C)=O)[C@]5(CC)C=CCN6CC[C@]43[C@@H]65)C2)C1 (stereo partly drawn),-84.8%,–
O=C(CCC(=O)OCc1cccc(C(=O)Oc2ccccc2)c1)Nc1cccc2ccccc12,-21.2%,–
Cc1ccc(N/C(N)=N/c2nc(C(F)(F)F)cc(C(F)(F)F)n2)cc1,6.24%,–
CCOC(=O)c1c(NC(=O)c2cccs2)sc(C)c1C,-3.76%,–
CN(C)/C=C/C(=O)c1ccccc1F,2.39%,–
Cc1cccc(CNC(=O)c2cnn(-c3nccc(-c4ccccc4F)n3)c2C2CC2)n1,1.08%,–
Cc1ccsc1/C=N/n1c(=S)[nH]nc(C)c1=O,–,13 µM (active)
Cc1[nH]c2ccccc2c1/C=C(/C#N)C(=O)NC(C)C,-9.84%,–
COc1ccc(OC)c(NC(=O)N[C@H](Cc2ccccc2)C(=O)NN)c1,9.7%,–
CC(C)(C)NC(=O)C(c1ccco1)N(Cc1ccc2c(c1)OCO2)C(=O)Cn1nnc2ccccc21 (stereo not drawn),-25.3%,–
Cc1ccc(NC(=O)NC(=O)c2ccccc2)cc1F,-4.06%,–
CCCC(=O)NC(=S)Nc1ccc(CN2CCOCC2)cc1,11.6%,–
CCCC(=O)N(CCN1CCOCC1)c1nc2ccc(OCC)cc2s1,-20%,–
COCCn1c(SCC(=O)Nc2ccccc2F)nc2c(c1=O)SCC2,-2.31%,–
CN(Cc1ccccc1)c1nc2c(c(=O)[nH]c(=O)n2C)n1CCSc1nc2ccccc2[nH]1,-2.54%,–
COc1ccc(C(=O)O)cc1S(=O)(=O)NC1CCN(Cc2ccccc2)CC1,-23.7%,–
CCCc1cc(=O)[nH]c(SCc2ccc(C#N)cc2)n1,-8.85%,–
Cc1ccc(NC(=O)C2(N3CCC3=O)CCCCC2)cc1,10.4%,–

SMILES,"activity change, negative = growth inhibition",Potency
O=C(OCC(=O)N1CCc2ccccc21)C1CCCN1S(=O)(=O)c1ccc(Cl)cc1 (stereo not drawn),-9.63%,–
CCOc1ccc(C(=O)Nc2ccc3nc4c(c(Nc5ccccc5OC)c3c2)CCCC4)cc1,–,4.61 µM (active)
COc1ccc(NS(=O)(=O)c2ccc(C)c(C(=O)N(C)Cc3ccc(OC)cc3OC)c2)cc1,–,18.4 µM (active)
COc1ccc(S(=O)(=O)N2CCc3ccccc32)cc1C(=O)Nc1cc(S(C)(=O)=O)ccc1Cl,–,4.61 µM (active)
COc1ccc(NC(=O)CN(C)C(=O)/C=C/c2cn(Cc3ccccc3)nc2-c2cccnc2)cc1,-21.8%,–
CC(C)NC(=O)NCCCCCCS(C)=O (stereo not drawn),-10.1%,–
COc1ccccc1CNC(=O)CSc1nc(=O)n(Cc2ccncc2)c2c1CCC2,5.82%,–
COC(=O)[C@@H]1C[C@H]2CC[C@H](O)C[C@H]2N1Cc1ccc(N2CCN(C)CC2)cc1,9.08%,–
O=C(O)c1ccc(COCC(F)(F)F)cc1,–,inactive
Cc1cccn2c(CN(C)C3CCCc4ccccc43)c(C(=O)N3CCOCC3)nc12 (stereo not drawn),–,18.4 µM (active)
CCNC(=O)C1CCCN(C(=O)c2ccc(OC)cc2OC)CC1 (stereo not drawn),-2.02%,–
O=C(O)COc1nsnc1N1CCOCC1,-2.57%,–
S=C(Nc1cccc(Cl)c1)Nc1ccc2cn[nH]c2c1,-3.53%,–
CCn1c(/C=N/NC(=O)c2ccc(OC)cc2)nc2ccccc21,–,16.4 µM (active)
O=C(NC(=S)NC1CCSC1=O)c1ccccc1F (stereo not drawn),-106%,–
CCOC(=O)c1cc2c(n(-c3ccc(C)cc3)c1=O)CCCC2=O,-13.6%,–
CCCC[C@@H]1CN=C(N)N1CCc1cc(C(F)(F)F)cc(C(F)(F)F)c1,–,1.3 µM (active)
COc1ccc(CNC(=O)c2cc3c(=O)n4ccccc4nc3n(CC3CCCO3)c2=N)cc1 (stereo not drawn),-22.2%,–
COC(=O)CN1C(=O)[C@H]2[C@@H](/C=C/c3ccccc3)N3C(=O)CN(CC4CC4)C(=O)[C@@]3(Cc3ccccc3)[C@H]2C1=O,-1.54%,–
COc1ccc(OC)c(C2N(c3ccccn3)C(=O)C3CCCN32)c1 (stereo not drawn),-5.04%,–
CC(C)(C)c1ccc(C(=O)N2CCN(CCNC(=O)C(=O)Nc3ccc(F)cc3)CC2)cc1,–,10.3 µM (active)
O=c1oc2ccccc2c(CNc2ccccc2)c1[N+](=O)[O-],4.23%,–
O=C(COc1cccnc1[N+](=O)[O-])Nc1ccc(Cl)cc1F,-10.4%,–
CC1=C(C(=O)OCc2ccccc2)C(c2ccc(C(F)(F)F)cc2)NC(=O)N1CCCCCC(=O)O (stereo not drawn),-0.318%,–
CC(C)CCOc1ccc(C(=O)Nc2cc(S(=O)(=O)N3CCOCC3)ccc2N2CCOCC2)cc1,–,5.8 µM (active)
